According to PubChem BioAssay (NCI):
This is part of a sample that, as a whole, favours compounds with a hit. Of some 83,000 tested, about 20% had one in any assay.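 Each cell line was grown in a 96-well plate and treated with one concentration of compound for 48 hours. Values below 10 were considered active.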 Values without a mark were called inactive. Active and inactive are the calls of the source.

system: NCI/ADR-RES ovarian; test: NCI-60 one-dose screen, 48 h (100 = growth as untreated, 0 = no growth, -100 = all killed); conditions: 10 µM unless noted
Experimental: Growth inhibition of the NCI/ADR-RES human […] tumor cell line is measured as a screen for anti-cancer activity. Cells are grown in 96 well plates and exposed to the test compound for 48 hours. Compounds are tested at a single concentration, which is 10^-5 M for most compounds. The reported endpoint is percent growth (GI% or GIPRCNT), where numbers from 0 - 100% represent growth inhibition, and numbers from -100% - 0 represent cell death. For example, a value of 40 represents 60% growth inhibition. A value of 0 means no net growth occurred over the course of the experiment. A value of -40 indicates 40% of cells at the beginning of the experiment died by the end of the experiment. A value of -100 means all cells are dead at the end of the experiment.
NCI-60 Human Tumor Cell Lines Screen was performed using the standard one-dose NCI protocol, which is described in more detail at https://dtp.cancer.gov/discovery_development/nci-60/default.htm.
Compounds with GIPRCNT values below 10 were considered active. Activity score was based on GIPRCNT using the following formula: […]
Score is 0 for GIPRCNT values of 100 or above, 50 for GIPRCNT values of 0, and 100 for GIPRCNT values of -100.

Row | SMILES | growth
1 | NC(N)=N/N=C(/c1ccccc1)c1ccc(Cl)cc1 | 82.6%
2 | COc1cc(/C=C/C(=O)N2CCN(C(=O)/C=C/c3ccccc3)CC2)cc(OC)c1OC | 108%
3 | CSc1ccc2c(c1)N(CCC1CCCCN1C)c1ccccc1S2 (stereo not given) | 65.6%
4 | O=C1Nc2ccccc2C12Nc1cc(Cl)ccc1S2 (stereo not given) | 97.2%
5 | OCc1nnn(-c2ccccc2)c1CO | 115%
6 | O=[N+]([O-])c1ccc(N/N=C\c2ccccc2[N+](=O)[O-])nc1 | 108%
7 | ClC1=C(Cl)C(Cl)=C(Cl)C1=Cc1ccc(Cl)cc1 | -47.5% (active)
8 | CC(=O)NC1(C(=O)O)CCCC1 | 140%
9 | Nc1ccc2c(c1)/C(=N/O)c1cc([N+](=O)[O-])ccc1-2 | 109%
10 | CCCCCCCCCCCCCCCCCc1nccn1CCO | 59.9%
11 | Cc1cc(C(C)(C)C)cc(C)c1CC1=NCCN1 | 101%
12 | NS(=O)(=O)c1ccc(NC2=C(Cl)C(=O)c3ccccc3C2=O)cc1 | 93.6%
13 | Nc1nc2ncc(CCNc3ccc(C(=O)NC(CCC(=O)O)C(=O)O)cc3)nc2c(=O)[nH]1 (stereo not given) | -2.15% (active)
14 | Cc1cc(N2CCOCC2)nc(N2CCOCC2)n1 | 96.3%
15 | Nc1ccc(C2=Nc3cccc4cccc(c34)S2)cc1 | 107%
16 | CC[C@@H]1OC(=O)[C@H](C)[C@@H](O[C@H]2C[C@@](C)(OC)[C@@H](O)[C@H](C)O2)[C@H](C)[C@@H](O[C@@H]2O[C@H](C)C[C@H](N(C)C)[C@H]2O)[C@](C)(O)C[C@@H](C)[C@@H]2N[C@@H](COCCOC)O[C@H]([C@H]2C)[C@]1(C)O | 101%
17 | COc1cc(OC)c2sc(-c3ccc(-n4cncc4-c4ccc(N)cc4)cc3)nc2c1 | 68.9%
18 | O=[N+]([O-])c1cnc(Sc2ccncn2)c([N+](=O)[O-])c1 | 107%
19 | CCN(CC)CCOc1ccc(C2=C(c3ccccc3)CCc3cc(OC)ccc32)cc1 | -26.1% (active)
20 | CCOc1cc(-c2ccc[nH]2)[nH]c1/C=C1\N=C(C)C(C(=O)OC)=C1C | -58.7% (active)

Row | SMILES | growth
21 | CCOC(=O)/C=C(/C)Sc1cc(O)c2ccccc2c1O | 21.6%
22 | COc1cc2c(C#N)n3c(c2cc1OC)C(=O)C(c1ccccc1)Oc1ccccc1-3 (stereo not given) | 21.5%
23 | C/C(=N/N=C(N)N)c1ccc(Cl)cc1 | 86.5%
24 | CCCCC(C#N)C(N)=O (stereo not given) | 105%
25 | O=C1Cc2cc(CCn3cncn3)c(Cl)cc2N1 | 52.9%
26 | O=[N+]([O-])c1ccc(Oc2cccc(C(F)(F)F)c2)c([N+](=O)[O-])c1 | 29.1%
27 | NC(=O)N/N=C/c1ccc(Br)o1 | 105%
28 | O=C1OC(c2ccc(-c3ccccc3)cc2)=C/C1=C/c1cccs1 | 86.5%
29 | C[C@]12C[C@H](O)[C@H]3[C@@H](CCC4=CC(=O)CC[C@@]43C)[C@@H]1CC[C@@H]2C(=O)CO | -34.7% (active)
30 | Cc1nn(-c2ccc(Br)cc2)c2nc3c(nc12)C(=O)C(=O)c1ccccc1-3 | 86.4%
31 | CN1C(=O)C(=Cc2cn(Cc3ccccc3)c3ccc(Br)cc23)C(=O)N(C)C1=O | 96.9%
32 | CCS(=O)(=O)OCCCl | -5.43% (active)
33 | O=C(NCCCO)c1cc(Cl)ccc1O | 95.8%
34 | CC(=O)NCCSC(=O)C(=O)SCCNC(C)=O | 100%
35 | CN1COc2ccc3ccccc3c2C1 | 89.8%
36 | Cn1cc(-c2csc(-c3cn(C)c4ncccc34)n2)c2cc(Br)cnc21 | 79.2%
37 | O=c1ccn(C2CCCO2)c(=O)[nH]1 (stereo not given) | 110%
38 | CN(C)c1ccc2c(c1)/C(=N/O)c1ccccc1-2 | 41.9%
39 | Nc1ccccc1-c1ccc([N+](=O)[O-])cc1 | 52.2%
40 | C[n+]1ccc(C#N)c2ccccc21 | 101%
